Mcl1 Bid PPI: Mcl-1/Bid interaction inhibition; inhibition, % at 21.7 µM; TR-FRET Mcl-1/Bid-Dy647 peptide binding, 1536-well; 0.97% of 220,000 active;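 active = compounds that cut the binding signal by more than half at the single screening dose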;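 also: His-tagged Mcl-1 with europium anti-His antibody binding Bid BH3 peptide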
MCL1 BIM primary: MCL1-BIM-BH3 interaction inhibition (human); Q07820; GST-MCL1 / FITC-Bim-BH3 fluorescence polarization; inhibition, % at 10.9 µM; 0.68% of 320,000 active; AID 2057;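 active = inhibition above the mean inhibition of all tested compounds plus 3 SD, set per campaign, cut at about 40% in these data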;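 also: higher means more loss of mP so more displacement of Bim peptide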
Mcl1-Noxa inh: Mcl-1/Noxa interaction inhibition; Q07820; TR-FRET Mcl-1/Noxa peptide binding, 2 h; inhibition, % at 21.7 µM; 1.5% of 220,000 active;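 active = compounds that cut the protein-peptide binding signal by more than 50% relative to plate controls in a single-dose test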;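 also: His-tagged Mcl-1 with rhodamine Noxa BH3 peptide and terbium anti-His antibody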
Bim-Mcl-1: human Bim-Mcl-1 interaction inhibition | Bead-based flow cytometry, Bim peptide-Mcl-1 binding | inhibition, % at 10 µM | 0.1% of 190,000 active | AID 1009; in the data active = inhibition above about 40%
GLD-1 TGE inh: GLD-1-TGE RNA interaction inhibition (C. elegans); Q17339; purified GLD-1 + fluorescein TGE RNA, fluorescence polarization; inhibition, % at 5.96 µM; 0.44% of 320,000 active; AID 2280;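 active = percent inhibition above a per-plate cutoff, the plate mean of test compounds plus 3 SD, cut at about 30% in these data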
Target sequence (Q17339 whole entry, looked up): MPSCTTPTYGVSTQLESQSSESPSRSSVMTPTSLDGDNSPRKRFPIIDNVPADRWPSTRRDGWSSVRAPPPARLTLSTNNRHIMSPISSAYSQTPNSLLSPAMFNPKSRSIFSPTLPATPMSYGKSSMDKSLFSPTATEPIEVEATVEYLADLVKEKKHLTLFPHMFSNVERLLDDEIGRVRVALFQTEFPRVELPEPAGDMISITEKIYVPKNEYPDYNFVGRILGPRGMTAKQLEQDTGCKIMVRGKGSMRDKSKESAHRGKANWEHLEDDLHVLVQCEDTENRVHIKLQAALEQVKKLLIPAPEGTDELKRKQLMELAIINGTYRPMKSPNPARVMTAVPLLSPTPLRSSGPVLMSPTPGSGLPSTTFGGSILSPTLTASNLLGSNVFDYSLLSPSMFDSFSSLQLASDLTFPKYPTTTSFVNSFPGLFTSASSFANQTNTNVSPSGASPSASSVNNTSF
Bcl-xL primary: blocks human Bcl-xL binding to Bim BH3 peptide; Q07817; GST-Bcl-xL / FITC-Bim BH3 peptide fluorescence polarization; inhibition, % at 10.9 µM; 0.7% of 320,000 active; AID 2129;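 active = inhibition above the mean of all tested compounds plus 3 SD, cutoff set per campaign, cut at about 30% in these data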;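 also: inhibitors lower millipolarization by displacing the labeled peptide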
Target sequence (Q07817 whole entry, looked up): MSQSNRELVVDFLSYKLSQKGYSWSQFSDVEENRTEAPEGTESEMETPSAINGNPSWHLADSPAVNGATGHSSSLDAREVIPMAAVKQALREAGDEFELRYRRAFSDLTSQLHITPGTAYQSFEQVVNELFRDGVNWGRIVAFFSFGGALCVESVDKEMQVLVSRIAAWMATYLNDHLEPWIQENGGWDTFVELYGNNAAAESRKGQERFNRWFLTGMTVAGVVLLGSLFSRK
Hits are given with their value; 0 = inactive; - = no result shown; ! = not active in a repeat. The list is not random: actives were taken first. Their share in the collection is about 2.3%.

SMILES | Mcl1 Bid PPI | MCL1 BIM primary | Mcl1-Noxa inh | Bim-Mcl-1 | GLD-1 TGE inh | Bcl-xL primary
Cc1ccc(SCC(=O)OCC(=O)Nc2ccc3[nH]c(=O)[nH]c3c2)cc1C | - | 0 | - | - | 0 | 0
C#CCOCCOCCOCCNc1nc(N2CCN(C(=O)C([C@@H](C)CC)n3cc(C(N)CC(C)C)nn3)CC2)nc(N2CCN(C(=O)[C@H](CCC(=O)O)n3cc(C(N)[C@H](C)CC)nn3)CC2)n1 (stereo partly specified) | 0 | 0 | 0 | 0 | 0 | 0
O=C(/C=C/c1ccco1)Nc1cccc2cccnc12 | 0 | 0 | 0 | 0 | 0 | 51.0
O=C1CN(C(=O)CCN2CCOCC2)C(c2ccccc2)c2cc(Br)ccc2N1 (stereo unspecified) | 0 | 0 | 0 | 44.0 | 0 | 0
CCOC(=O)CSC1=NC(=O)/C(=C\c2ccc(OC(C)=O)cc2)S1 | 0 | 0 | 59.8 | 0 | 0 | 0
O=C(/C=C/c1ccc(Cl)cc1)NC(=S)Nc1ccc(NC(=O)c2ccco2)cc1 | 56 | 0 | 0 | 0 | 0 | 0
CCN(CC)Cc1cc2[nH]c3c4ccc(Cl)cc4ncc3c2cc1OC | 0 | - | 63 | - | - | -
C[C@@H](C(=O)NCCc1c[nH]c2ccccc12)[C@@H]1C[C@@]1(C)[C@@H](NC(=O)OCc1ccccc1)c1ccccc1 | 0 | 0 | 0 | 86 | 0 | 0
COCC(=O)Nc1cccc(C(F)(F)F)c1 | 0 | 0 | 0 | 0 | 0 | 0
Cc1ccc(S(=O)(=O)C(CCC(=O)N2CCOCC2)S(=O)(=O)c2ccc(C)cc2)cc1 | 0 | 0 | 100 | 0 | 0 | 0
CCCN(CCC)CCNc1c(N2CCN(C(=O)OCC)CC2)c(=O)c1=O | 0 | 0 | 64 | 0 | 0 | 0
O=C(c1ccco1)N1CCN(c2nc3ccccc3n3nnnc23)CC1 | 0 | 0 | 0 | 0 | 0 | 41.3
CCN(CC)S(=O)(=O)c1cc(NS(=O)(=O)c2c(Cl)cccc2Cl)ccc1C | 0 | 0 | 0 | 0 | 0 | 0
COc1cc(-c2nc3cnccn3c2Nc2ccccc2)ccc1O | 0 | 0 | 55 | 0 | 0 | 0
O=[N+]([O-])c1ccc(O)c(N=Cc2sc3ccccc3c2O)c1 | 0 | 0 | 53 | 0 | 0 | 0
Cc1oc2c(CN3CCC(C)CC3)c(O)ccc2c(=O)c1-c1ccccc1 | - | 0 | - | - | 0 | 34
Cc1cc(C)c2nc(C(F)(F)F)nc(NCCCN3CCCC3=O)c2c1 | 0 | 0 | 0 | 0 | 0 | 0
Cc1nc2sccn2c1-c1nc(-c2cc3ccccc3o2)cs1 | 0 | 0 | 53.8 | 0 | 0 | 0
C=CCNCC(=O)Nc1ccccc1SCC(=O)Nc1ccsc1C(=O)OC | 0 | 0 | 0 | 0 | 0 | 0
COc1ccc(C(=O)NCC(C)(C)CNC(=O)c2ccc(OC)cc2)cc1 | - | 0 | - | - | 0 | 0
NC(=O)c1c(NC(=O)CSc2nnc(-c3ccco3)n2-c2ccccc2)sc2c1CCC2 | 0 | 0 | 88.1 | 0 | 0 | 0
Cc1nc(COC(=O)c2cc(O)c3ccccc3c2O)cs1 | 93.8 | - | 104.2 | 0 | - | -
COC(=O)C1=C(O)/C(=C\c2ccc(CNC(=O)C(=O)Nc3ccc(C)cc3)o2)N=C1C | 0 | 0 | 0 | 0 | 0 | 0
CC(C)(C)C(=O)NC1CCN(C(=O)N2CCCC2)CC1 | 0 | 0 | 0 | 0 | 0 | 0
CCOC(=O)C1CCCN(Cc2cccs2)C1 (stereo unspecified) | 55 | 0 | 0 | 0 | 0 | 0
SMILES | Mcl1 Bid PPI | MCL1 BIM primary | Mcl1-Noxa inh | Bim-Mcl-1 | GLD-1 TGE inh | Bcl-xL primary
O=C1ON=C(c2ccc(Cl)cc2)/C1=C/c1ccc(O)cc1 | 0 | 0 | 66 | 0 | 0 | 0
Cc1ccc2sc(-c3ccc(NC(=O)/C=C\C(=O)O)cc3)nc2c1 | 0 | - | 0 | 0 | - | -
Cc1cc2nc(-c3cccnc3SCC(=O)NCc3ccco3)[nH]c2cc1C | 0 | 0 | 73.2 | 0 | 0 | 0
COc1ccc(OC)c(NC(=O)CSc2nc3ccccc3c(=O)n2CC2CCCO2)c1 (stereo unspecified) | - | 0 | - | - | 0 | 0
CCSc1ccc(-c2nn(-c3ccccc3)cc2/C=C(/C#N)C(=O)NC)cc1 | 0 | 0 | 0 | 0 | 0 | 0
Cc1ccc(NC(=O)CCC(=O)OC(C(=O)c2ccc(C)c(C)c2)c2ccccc2)c(C)c1 (stereo unspecified) | 0 | 0 | 0 | 0 | 0 | 0
COc1ccc(Nc2ncc(C(=O)O)c3ccccc23)cc1 | 0 | 0 | 0 | 0 | 0 | 0
Cc1ccc(NC(C)C(=O)N/N=C/c2c[nH]c3ccccc23)cc1 (stereo unspecified) | 0 | 0 | 54.4 | 0 | 0 | 0
N[C@@H](Cc1cc(I)c(Oc2ccc(O)c(I)c2)c(I)c1)C(=O)O | 66.2! | 0 | 105.2! | 0 | 0 | 0
COc1ccc(OCCOCCN2CCc3ccccc3C2)cc1 | 62 | 0 | 0 | 0 | 0 | 0
COc1ccc(C2=CC(c3ccc(Cl)cc3)n3cnnc3N2)cc1OC (stereo unspecified) | 0 | 62 | 0 | 0 | 44 | 59
CCOC(=O)NNc1ccc2nonc2c1[N+](=O)[O-] | 0 | 0 | 97 | - | 0 | 0
COc1ccc(OC)c(C2Nc3c(Cl)ccc(C(=O)O)c3C3C=CCC32)c1 (stereo unspecified) | 0 | 0 | 0 | 0 | 0 | 0
COc1ccc(Cn2nnnc2C(c2ccc(N(C)C)cc2)N2CCC(C(N)=O)CC2)cc1 (stereo unspecified) | 0 | 0 | 54 | 0 | 0 | 0
COc1ccc(NC(=O)c2sc3nc(C)cc(C)c3c2N)cc1 | - | 0 | - | - | 0 | 0
CCOC(=O)c1c2c3c(cccc3[nH]c1=O)C(=O)c1ccccc1-2 | 0 | 47 | 0 | 0 | 0 | 54
COc1ccc(C(=O)OCC(=O)Nc2ccc3c(c2)OCCO3)c(OC)c1 | - | 0 | - | - | 0 | 0
C#CCOCCOCCOCCNc1nc(N2CCN(C(=O)[C@H]([C@@H](C)CC)n3cc([C@@H](N)CC(C)C)nn3)CC2)nc(N2CCN(C(=O)[C@H](Cc3ccc(O)cc3)n3cc([C@@H](N)CC(C)C)nn3)CC2)n1 | 60 | 0 | 0 | 0 | 0 | 0
CC(=O)c1ccc(NC(=O)CSc2nnc(-c3ccco3)c(-c3ccco3)n2)cc1 | 0 | 0 | 79.1 | 0 | 0 | 0
Nc1nc(CSc2nc3ccccc3s2)nc(Nc2ccccc2)n1 | 0 | 0 | 73 | 0 | 0 | 0
CC(=O)Nc1ccc(S(=O)(=O)NCc2ccccn2)cc1 | 91 | 0 | 0 | 0 | 0 | 0
CC(CCc1ccccc1)NC(=O)/C=C/c1ccc(F)cc1 (stereo unspecified) | 0 | 0 | 0 | 0 | 0 | 0
CCOCC(=O)Nc1cc(Cl)ccc1C | 0 | 0 | 0 | 0 | 0 | 0
Cc1c(N/C=C(\Cl)C(=O)C(F)(F)F)c(=O)n(-c2ccccc2)n1C | 0 | 0 | 0 | 0 | 0 | 0
CCN(C(=O)c1cccnc1SC)C12CC3CC(CC(C3)C1)C2 | - | 0 | - | - | 0 | 0
SMILES | Mcl1 Bid PPI | MCL1 BIM primary | Mcl1-Noxa inh | Bim-Mcl-1 | GLD-1 TGE inh | Bcl-xL primary
COc1ccc2c(c1)OCC1=C2CCC2(C)C(=O)CC=C12 (stereo unspecified) | 0 | 0 | 0 | 0 | 39 | 40
CN(C)c1ccc(/C=C/c2ccc3c4ccccc4ccc3[n+]2-c2ccccc2)cc1 | 0 | - | 84 | 0 | - | -
CC(=O)c1c(C)c(C)c2n1CCn1c(C)ccc1-2 | 0 | 0 | 0 | - | 0 | 35.7
CC(C)C(=O)NNS(=O)(=O)c1ccccc1 | 0 | 0 | 0 | 0 | 0 | 0
CC(=O)Nc1ccc(NC(=O)CSc2nnc(-c3ccco3)o2)cc1 | 0 | 0 | 0 | 0 | 0 | 0
O=C(O)/C=C\C(=O)N1CCc2ccccc21 | 94 | 0 | 0 | 0 | 0 | 0
CCCCn1c(=O)cc(C)n(-c2ccccc2)c1=O | - | 0 | - | - | 0 | 0
